Our source for the outcome values is PubChem BioAssay AID504873 (The Scripps Research Institute Molecular Screening Center, 2011).

The target in this assay is Sphingosine 1-phosphate receptor 2 (Homo sapiens) (UniProt O95136). Briefly: activation of human S1P2 receptor – cell-based, fluorescence, set 2, counter-screen for S1P4 agonist project, late-stage follow-up (AID 504873). The following applies: S1P2-expressing cells, agonist fluorescence read-out; series mostly up to 25 µM. For orientation: A counterscreen serves to expose hits that act by an unwanted route or on another target.
Chain of Sphingosine 1-phosphate receptor 2 (Homo sapiens) (O95136 whole entry, looked up): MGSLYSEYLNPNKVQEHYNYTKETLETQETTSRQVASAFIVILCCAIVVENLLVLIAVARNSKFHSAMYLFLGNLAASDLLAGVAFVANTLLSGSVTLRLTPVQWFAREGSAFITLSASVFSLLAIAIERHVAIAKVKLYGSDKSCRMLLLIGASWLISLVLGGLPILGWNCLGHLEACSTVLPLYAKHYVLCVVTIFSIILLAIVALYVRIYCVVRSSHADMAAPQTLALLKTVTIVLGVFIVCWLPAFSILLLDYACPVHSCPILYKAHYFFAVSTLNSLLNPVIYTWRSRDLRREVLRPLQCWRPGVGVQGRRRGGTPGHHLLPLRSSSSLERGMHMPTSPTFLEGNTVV

Entries with a potency or affinity are not part of this list. Calls of active or inactive are those of the source. How the calls were made is not given here.

Consider `CC/N=C1/SC(=Cc2cc(C)n(Cc3ccccc3OC)c2C)C(=O)N1CC`, for which the result was inactive.
